# From PubChem BioAssay (EPA / NIEHS)
# Inconclusive results are not listed. Calls of active or inactive are those of the source. How the source made its calls: active means hit-call score of the fitted dose curve at least 0.9, where 1 is the maximum; inconclusive means response in the unintended direction; inactive means score below 0.9.
# Assays:
# [1] = ACEA_AR_agonist_AUC_viability: ACEA Biosciences xCELLigence Real-Time Cell Analysis on Androgen Receptor Agonism for Viability (AID 2283775);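 on AC50: viability read 80 hours after compound addition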
# Procedure, shortened: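 22Rv1 cells; impedance growth kinetics; 8-pt 1:4 dilutions from 100 uM top final, ≤0.5% DMSO; n = 2; 80 h read; AUC viability, loss-of-signal vs DMSO.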
# [2] = ACEA_AR_antagonist_AUC_viability: ACEA Biosciences xCELLigence Real-Time Cell Analysis on Androgen Receptor Antagonism for Viability (AID 2283776);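 further: 22Rv1 human prostate cancer cells growing on impedance electrode plates; area under impedance growth curve at 80 h after dosing as viability; hits lower the growth signal relative to DMSO meaning cytotoxicity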
# Procedure, shortened: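 22Rv1 prostate cells, continuous dosing up to 100 uM final (0.5% DMSO max), duplicate plates. Growth measured by impedance; AUC at 80 h, loss of signal vs DMSO.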
# [3] = ACEA_ER_AUC_viability: ACEA Biosciences xCELLigence Real-Time Cell Analysis on Estrogen Receptor Agonism for Viability (AID 2283782);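 further: hit means loss of impedance signal meaning reduced cell growth or viability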
# Procedure, shortened: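 Read-out: real-time electrical impedance (RT-CES) area under curve, loss of signal taken as reduced viability, normalized to DMSO baseline. T-47D cells, charcoal-stripped serum medium, compounds up to 100 uM final, continuous exposure, 80 h.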
# [4] = tested on: zebrafish Androgen Receptor (AR), gene 100005148; assay: ATG_zfAR_XSP1: Attagene TRANS-FACTORIAL Multi-Species (XSP1) HepG2 Assay for zebrafish Androgen Receptor (AR) (AID 2283771)
# Procedure, shortened: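 Gain-of-signal versus DMSO was measured as reporter transcripts quantified by RT-PCR, fluorescent labelling and capillary electrophoresis after 24 h chemical exposure. The cells were HepG2 expressing a chimeric zebrafish AR-GAL4, co-stimulated with 3 nM 6-alpha-fluorotestosterone.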
# [5] = molecular target: zebrafish Estrogen Receptor (ESR1), esr1 (gene 259252) (UniProt P57717); assay: ATG_zfER1_XSP1: Attagene TRANS-FACTORIAL Multi-Species (XSP1) HepG2 Assay for zebrafish Estrogen Receptor (ESR1) (AID 2283772)
# Sequence of zebrafish Estrogen Receptor (ESR1), esr1 (gene 259252) (P57717 whole entry, looked up, the tested form may be a part): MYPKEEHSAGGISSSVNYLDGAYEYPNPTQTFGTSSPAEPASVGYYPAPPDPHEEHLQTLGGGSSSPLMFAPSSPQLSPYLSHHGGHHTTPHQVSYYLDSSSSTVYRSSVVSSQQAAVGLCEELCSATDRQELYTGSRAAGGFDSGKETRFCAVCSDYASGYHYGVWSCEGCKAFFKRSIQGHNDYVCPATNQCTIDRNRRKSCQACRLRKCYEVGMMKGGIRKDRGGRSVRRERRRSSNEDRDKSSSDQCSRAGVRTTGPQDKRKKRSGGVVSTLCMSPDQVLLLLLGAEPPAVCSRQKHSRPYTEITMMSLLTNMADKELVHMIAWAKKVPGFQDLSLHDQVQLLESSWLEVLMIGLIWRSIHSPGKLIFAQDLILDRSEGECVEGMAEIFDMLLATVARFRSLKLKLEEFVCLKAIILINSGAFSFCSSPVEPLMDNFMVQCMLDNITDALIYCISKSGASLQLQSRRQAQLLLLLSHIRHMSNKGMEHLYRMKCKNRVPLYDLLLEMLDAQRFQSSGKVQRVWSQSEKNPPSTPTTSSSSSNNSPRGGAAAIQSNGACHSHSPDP
# Procedure, shortened: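 Readout: fluorescent reporter mRNA, RT-PCR plus FAM labelling, HpaI digest, capillary electrophoresis; gain-of-signal fit vs DMSO. HepG2, transient multi-reporter TRANS (NR-GAL4 chimera), 24 h chemical exposure, 3 nM 6-alpha-fluorotestosterone co-added.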
# [6] = tested on: zebrafish Estrogen Receptor (ESR2B), gene 317733; assay: ATG_zfER2b_XSP1: Attagene TRANS-FACTORIAL Multi-Species (XSP1) HepG2 Assay for zebrafish Estrogen Receptor (ESR2B) (AID 2283773)
# Procedure, shortened: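 Multiplexed TRANS format in transfected HepG2 liver cells, chimeric NR-Gal4 from zebrafish ESR2B. 24 h dosing; medium contains 3 nM 6-alpha-fluorotestosterone. mRNA induction by RT-PCR/CE, positive direction vs DMSO.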
# [7] = tested on: frog Estrogen Receptor (ESR2), gene 100174814; assay: ATG_frER2_XSP1: Attagene TRANS-FACTORIAL Multi-Species (XSP1) HepG2 Assay for frog Estrogen Receptor (ESR2) (AID 2283774)
# Procedure, shortened: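 HepG2, transient MRTU transfection (GAL4-UAS reporters, exogenous NR-Gal4 chimeras); 24 h compound exposure; 3 nM 6α-fluorotestosterone co-added; total RNA → RT-PCR → 6-FAM primer extension → HpaI → CE. Positive direction vs DMSO.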
# [8] = tested on: frog Estrogen Receptor (ESR1), gene 398734; assay: ATG_frER1_XSP1: Attagene TRANS-FACTORIAL Multi-Species (XSP1) HepG2 Assay for frog Estrogen Receptor (ESR1) (AID 2283777)
# Procedure, shortened: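 Transient MRTU transfection, HepG2 (human liver); 24 h dosing, 3 nM 6α-fluorotestosterone co-added; RNA → RT-PCR → 6-FAM labeling → CE; upward activity vs DMSO.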
# [9] = tested on: zebrafish Estrogen Receptor (ESR2A), gene 317734; assay: ATG_zfER2a_XSP1: Attagene TRANS-FACTORIAL Multi-Species (XSP1) HepG2 Assay for zebrafish Estrogen Receptor (ESR2A) (AID 2283778)
# Procedure, shortened: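 Transient transfection of HepG2 (human liver) with MRTU constructs; chemical dosing for 24 h; medium contained 3 nM 6-alpha-fluorotestosterone to partly stimulate AR. RT-PCR/CE fluorescence of reporter transcripts; positive direction vs DMSO.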
# [10] = molecular target: chicken Estrogen Receptor (ESR1), ESR1 (gene 396099) (UniProt P06212); assay: ATG_chERa_XSP1: Attagene TRANS-FACTORIAL Multi-Species (XSP1) HepG2 Assay for chicken Estrogen Receptor (ESR1) (AID 2283779)
# Sequence of chicken Estrogen Receptor (ESR1), ESR1 (gene 396099) (P06212 whole entry, looked up, the tested form may be a part): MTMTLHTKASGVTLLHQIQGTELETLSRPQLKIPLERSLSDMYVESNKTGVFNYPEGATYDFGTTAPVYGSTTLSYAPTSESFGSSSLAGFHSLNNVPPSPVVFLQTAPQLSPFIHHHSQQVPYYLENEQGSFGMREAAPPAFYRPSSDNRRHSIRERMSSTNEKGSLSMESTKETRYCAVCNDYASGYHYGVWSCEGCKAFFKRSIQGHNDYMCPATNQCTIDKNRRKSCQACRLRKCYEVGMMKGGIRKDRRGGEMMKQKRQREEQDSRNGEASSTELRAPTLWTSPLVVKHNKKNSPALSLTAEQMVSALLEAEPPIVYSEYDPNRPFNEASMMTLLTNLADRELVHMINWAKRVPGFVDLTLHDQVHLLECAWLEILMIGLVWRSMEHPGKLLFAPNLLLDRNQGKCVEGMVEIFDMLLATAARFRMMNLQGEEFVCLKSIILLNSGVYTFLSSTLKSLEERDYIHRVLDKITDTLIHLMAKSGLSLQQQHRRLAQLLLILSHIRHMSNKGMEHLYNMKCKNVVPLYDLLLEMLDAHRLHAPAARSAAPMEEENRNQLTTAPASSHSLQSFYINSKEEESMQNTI
# Procedure, shortened: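 Read-out: fluorescent reporter mRNA fragments resolved by capillary electrophoresis after RT-PCR and HpaI digestion. Transfected HepG2 cells carried chimeric NR-Gal4 constructs, were dosed 24 h with 3 nM 6-alpha-fluorotestosterone added, and activity was fitted upward relative to DMSO.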
# [11] = molecular target: Estrogen receptor (Homo sapiens) (UniProt P03372); assay: ATG_hERa_XSP1: Attagene TRANS-FACTORIAL Multi-Species (XSP1) HepG2 Assay for human Estrogen Receptor (ESR1) (AID 2283780)
# Sequence of Estrogen receptor (Homo sapiens) (P03372 whole entry, looked up, the tested form may be a part): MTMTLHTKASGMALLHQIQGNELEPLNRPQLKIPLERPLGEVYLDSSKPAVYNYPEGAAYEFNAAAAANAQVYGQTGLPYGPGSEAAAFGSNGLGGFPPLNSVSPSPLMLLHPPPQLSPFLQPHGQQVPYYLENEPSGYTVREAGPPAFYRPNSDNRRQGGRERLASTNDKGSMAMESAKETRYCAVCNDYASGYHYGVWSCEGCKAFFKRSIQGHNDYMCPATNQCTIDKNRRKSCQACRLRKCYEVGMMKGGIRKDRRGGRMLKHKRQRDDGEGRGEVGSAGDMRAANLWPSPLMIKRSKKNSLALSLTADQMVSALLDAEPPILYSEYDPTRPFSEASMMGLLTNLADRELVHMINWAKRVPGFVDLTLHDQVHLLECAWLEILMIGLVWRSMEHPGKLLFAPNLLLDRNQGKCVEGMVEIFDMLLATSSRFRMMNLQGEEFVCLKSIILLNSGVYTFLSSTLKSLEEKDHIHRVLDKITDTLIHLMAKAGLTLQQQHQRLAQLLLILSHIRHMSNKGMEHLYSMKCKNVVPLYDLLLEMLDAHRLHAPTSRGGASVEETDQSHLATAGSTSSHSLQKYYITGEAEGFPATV
# Procedure, shortened: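 Reporter transcripts from multiplexed GAL4-UAS units driven by NR-Gal4 chimeras in transiently transfected HepG2 were measured by RT-PCR with capillary electrophoresis 24 h post-dose, with 3 nM 6-alpha-fluorotestosterone present; gain-of-signal relative to DMSO.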
# [12] = tested on: turtle Estrogen Receptor (ESR1), gene 101933533; assay: ATG_trERa_XSP1: Attagene TRANS-FACTORIAL Multi-Species (XSP1) HepG2 Assay for turtle Estrogen Receptor (ESR1) (AID 2283781)
# Procedure, shortened: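 Transfect HepG2 with reporter units → dose chemical 24 h (medium has 3 nM 6-alpha-fluorotestosterone) → isolate RNA, RT-PCR → FAM primer extension, HpaI digest → capillary electrophoresis; gain of signal vs DMSO.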
# [13] = molecular target: Estrogen receptor beta (Homo sapiens) (UniProt Q92731); assay: ATG_hERb_XSP1: Attagene TRANS-FACTORIAL Multi-Species (XSP1) HepG2 Assay for human Estrogen Receptor (ESR2) (AID 2283788)
# Sequence of Estrogen receptor beta (Homo sapiens) (Q92731 whole entry, looked up, the tested form may be a part): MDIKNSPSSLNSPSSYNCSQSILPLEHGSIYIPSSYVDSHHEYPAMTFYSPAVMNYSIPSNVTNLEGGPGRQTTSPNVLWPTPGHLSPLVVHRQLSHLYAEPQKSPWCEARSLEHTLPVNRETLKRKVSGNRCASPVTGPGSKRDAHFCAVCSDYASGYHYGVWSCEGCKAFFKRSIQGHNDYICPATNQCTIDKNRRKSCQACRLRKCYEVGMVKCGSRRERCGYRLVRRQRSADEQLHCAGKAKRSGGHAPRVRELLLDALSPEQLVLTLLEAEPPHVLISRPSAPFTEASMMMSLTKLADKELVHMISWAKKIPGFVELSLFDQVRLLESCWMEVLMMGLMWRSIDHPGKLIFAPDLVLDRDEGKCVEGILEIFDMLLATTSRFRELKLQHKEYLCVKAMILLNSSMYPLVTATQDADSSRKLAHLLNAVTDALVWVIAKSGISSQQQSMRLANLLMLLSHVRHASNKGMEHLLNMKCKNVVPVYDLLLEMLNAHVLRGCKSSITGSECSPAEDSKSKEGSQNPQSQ
# Procedure, shortened: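 Transient MRTU transfection of HepG2; ERβ–GAL4 TRANS format; 24 h dosing; 3 nM 6α-fluorotestosterone co-added; RNA → RT-PCR → 6-FAM primer extension → CE; activity vs DMSO.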
# [14] = molecular target: GAL4 Transcription Factor (Internal Marker), GAL4 (gene 855828) (UniProt P04386); assay: ATG_GAL4_XSP1: Attagene TRANS-FACTORIAL Multi-Species (XSP1) HepG2 Assay for GAL4 Transcription Factor (Internal Marker) (AID 2283789)
# Sequence of GAL4 Transcription Factor (Internal Marker), GAL4 (gene 855828) (P04386 whole entry, looked up, the tested form may be a part): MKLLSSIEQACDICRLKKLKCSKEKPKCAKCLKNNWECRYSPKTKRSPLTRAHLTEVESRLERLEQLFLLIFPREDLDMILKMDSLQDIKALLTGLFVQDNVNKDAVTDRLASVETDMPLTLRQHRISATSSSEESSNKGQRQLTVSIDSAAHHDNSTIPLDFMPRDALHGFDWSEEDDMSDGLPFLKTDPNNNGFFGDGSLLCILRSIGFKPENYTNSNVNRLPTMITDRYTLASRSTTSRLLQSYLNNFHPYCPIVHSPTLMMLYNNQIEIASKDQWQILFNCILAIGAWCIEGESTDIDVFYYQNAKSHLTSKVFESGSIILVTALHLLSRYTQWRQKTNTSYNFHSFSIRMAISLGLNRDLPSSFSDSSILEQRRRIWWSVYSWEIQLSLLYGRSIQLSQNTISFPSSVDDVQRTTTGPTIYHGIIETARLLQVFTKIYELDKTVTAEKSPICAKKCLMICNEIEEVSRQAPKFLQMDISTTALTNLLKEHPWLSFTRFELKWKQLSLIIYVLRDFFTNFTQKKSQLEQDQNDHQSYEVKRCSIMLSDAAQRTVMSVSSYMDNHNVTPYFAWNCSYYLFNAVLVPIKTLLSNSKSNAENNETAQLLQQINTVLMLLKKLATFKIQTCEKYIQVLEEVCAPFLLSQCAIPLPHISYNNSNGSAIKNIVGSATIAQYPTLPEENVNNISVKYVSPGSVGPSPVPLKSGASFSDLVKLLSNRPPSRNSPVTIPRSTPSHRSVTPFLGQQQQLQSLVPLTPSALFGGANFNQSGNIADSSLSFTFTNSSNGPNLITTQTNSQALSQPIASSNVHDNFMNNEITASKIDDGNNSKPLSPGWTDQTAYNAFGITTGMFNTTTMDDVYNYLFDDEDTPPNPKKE
# Procedure, shortened: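 This background-control endpoint measures GAL4-driven reporter mRNA via RT-PCR and capillary electrophoresis of labelled fragments. Transiently transfected HepG2 cells were treated 24 h, with 3 nM 6-alpha-fluorotestosterone included, and gain-of-signal was fitted against DMSO.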
# [15] = ATG_M_06_XSP1: Attagene TRANS-FACTORIAL Multi-Species (XSP1) HepG2 Assay for M06 Transcription Factor (Internal Marker) (AID 2283790)
# Procedure, shortened: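 This background-control readout tracks M06 reporter mRNA, measured by RT-PCR and capillary electrophoresis. HepG2 cells transiently carrying the GAL4-UAS reporter panel were dosed for 24 h with 3 nM 6-alpha-fluorotestosterone added for partial AR stimulation; increases were scored relative to DMSO.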
# [16] = ATG_M_61_XSP1: Attagene TRANS-FACTORIAL Multi-Species (XSP1) HepG2 Assay for M61 Transcription Factor (Internal Marker) (AID 2283797)
# Procedure, shortened: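 Background-control readout: reporter transcripts measured by RT-PCR and capillary electrophoresis 24 h after dosing transiently transfected HepG2 multi-reporter cells, with 3 nM 6-alpha-fluorotestosterone present. Fitted in the positive direction relative to DMSO.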
# [17] = ATG_M_32_XSP1: Attagene TRANS-FACTORIAL Multi-Species (XSP1) HepG2 Assay for M32 Transcription Factor (Internal Marker) (AID 2283799)
# Procedure, shortened: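 Reporter transcripts from the M32 internal-control unit measured by RT-PCR, FAM labelling, HpaI digestion and capillary electrophoresis after 24 h compound exposure of transfected HepG2, 3 nM 6-alpha-fluorotestosterone included; DMSO baseline, positive-direction fit.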
# [18] = molecular target: Peroxisome proliferator-activated receptor gamma (Homo sapiens) (UniProt P37231); assay: ATG_hPPARg_XSP1: Attagene TRANS-FACTORIAL Multi-Species (XSP1) HepG2 Assay for human Peroxisome Proliferator-activated Receptor gamma (PPARg) (AID 2283800)
# Sequence of Peroxisome proliferator-activated receptor gamma (Homo sapiens) (P37231 whole entry, looked up, the tested form may be a part): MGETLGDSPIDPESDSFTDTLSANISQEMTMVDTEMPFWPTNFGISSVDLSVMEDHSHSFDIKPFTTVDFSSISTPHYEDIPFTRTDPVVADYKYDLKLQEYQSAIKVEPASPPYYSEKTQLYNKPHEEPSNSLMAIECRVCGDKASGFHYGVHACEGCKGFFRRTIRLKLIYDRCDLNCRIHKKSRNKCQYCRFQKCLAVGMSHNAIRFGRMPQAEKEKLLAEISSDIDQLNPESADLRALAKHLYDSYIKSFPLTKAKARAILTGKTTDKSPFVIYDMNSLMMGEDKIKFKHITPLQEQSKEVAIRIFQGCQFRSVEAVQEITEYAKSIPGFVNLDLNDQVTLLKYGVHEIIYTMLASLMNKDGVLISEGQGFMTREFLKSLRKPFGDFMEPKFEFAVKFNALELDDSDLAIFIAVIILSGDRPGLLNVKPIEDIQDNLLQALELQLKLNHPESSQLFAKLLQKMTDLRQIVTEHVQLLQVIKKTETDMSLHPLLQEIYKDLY
# Procedure, shortened: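 Reporter mRNA induction, measured by RT-PCR with capillary electrophoresis 24 h after dosing, scored as gain over DMSO. Transfected HepG2 cells express exogenous NR-Gal4 chimeras driving GAL4-UAS reporters; medium includes 3 nM 6-alpha-fluorotestosterone.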
compound,measurement,setting,value
O=C(O)CC(O)C(=O)O (centres undefined),outcome,[1],inactive
same,outcome,[2],inactive
CC(=O)c1ccc2c(c1)[C@H](NC(=O)c1ccc(F)cc1)[C@@H](O)C(C)(C)O2,outcome,[1],inactive
same,outcome,[2],inactive
Cn1c(=O)c2c(ncn2C)n(C)c1=O,outcome,[1],inactive
same,outcome,[2],inactive
same,outcome,[3],inactive
O=P(OC(CCl)CCl)(OC(CCl)CCl)OC(CCl)CCl,outcome,[4],inactive
same,outcome,[5],inactive
same,AC50,[6],20.8 µM (active)
same,AC50,[7],26 µM (active)
same,AC50,[1],31.8 µM (active)
same,AC50,[2],29.8 µM (active)
same,AC50,[8],3.06 µM (active)
same,outcome,[9],inactive
same,AC50,[10],3.85 µM (active)
same,AC50,[11],2.78 µM (active)
same,AC50,[12],5.66 µM (active)
same,outcome,[3],inactive
same,AC50,[13],26 µM (active)
same,outcome,[14],inactive
same,outcome,[15],inactive
same,outcome,[16],inactive
same,outcome,[17],inactive
same,outcome,[18],inactive
CNCc1ccc(NC(=O)c2c[nH]c3c2C(=O)CCC3)cc1,AC50,[1],50 µM (active)
same,AC50,[2],67 µM (active)
COc1ccc(-n2nc(C(F)F)cc2-c2ccc(S(C)=O)cc2)cc1 (centres undefined),outcome,[1],inactive
same,outcome,[2],inactive
CC(C)=CCCC(C)=CC=O,outcome,[1],inactive
same,outcome,[2],inactive
NC(=O)NO,outcome,[1],inactive
same,outcome,[2],inactive
COc1ccc(/C=C/S(=O)(=O)NC(=O)c2ccc(C)cc2Cl)cc1,AC50,[1],16.3 µM (active)
same,AC50,[2],22.7 µM (active)
C1=CCCC=CCCC=CCC1,outcome,[1],inactive
same,outcome,[2],inactive
same,outcome,[3],inactive
O=C(O)CCN(C1(C(=O)NO)CCCC1)S(=O)(=O)c1ccc(Oc2ccc(F)cc2)cc1,outcome,[1],inactive
same,outcome,[2],inactive
CC(=O)OCCC(C)C,outcome,[1],inactive
same,outcome,[2],inactive
Nc1ccc(Nc2ccccc2)cc1,AC50,[1],93 µM (active)
same,AC50,[2],87.5 µM (active)
CCN(C(=O)c1cc(C)cc(OC[C@H](C)Nc2ccncc2)c1)C(C)C,AC50,[1],33.8 µM (active)
same,AC50,[2],11.2 µM (active)
O=C(NS(=O)(=O)/C=C/c1ccccc1)c1ccc(F)cc1Cl,AC50,[1],5.76 µM (active)
same,AC50,[2],13.1 µM (active)
CC1=CC(=O)CC(C)(C)C1,outcome,[1],inactive
same,outcome,[2],inactive
CC(C)CC(C)(O)C#CC(C)(O)CC(C)C (centres undefined),outcome,[1],inactive
same,outcome,[2],inactive
O=C1CCCCCN1,outcome,[1],inactive
same,outcome,[2],inactive
